What follows are compounds tested against Serine/threonine-protein kinase PAK 2 (Homo sapiens) (UniProt Q13177). Settings: at 0.1 µM.
Sequence of Serine/threonine-protein kinase PAK 2 (Homo sapiens) (Q13177 whole entry): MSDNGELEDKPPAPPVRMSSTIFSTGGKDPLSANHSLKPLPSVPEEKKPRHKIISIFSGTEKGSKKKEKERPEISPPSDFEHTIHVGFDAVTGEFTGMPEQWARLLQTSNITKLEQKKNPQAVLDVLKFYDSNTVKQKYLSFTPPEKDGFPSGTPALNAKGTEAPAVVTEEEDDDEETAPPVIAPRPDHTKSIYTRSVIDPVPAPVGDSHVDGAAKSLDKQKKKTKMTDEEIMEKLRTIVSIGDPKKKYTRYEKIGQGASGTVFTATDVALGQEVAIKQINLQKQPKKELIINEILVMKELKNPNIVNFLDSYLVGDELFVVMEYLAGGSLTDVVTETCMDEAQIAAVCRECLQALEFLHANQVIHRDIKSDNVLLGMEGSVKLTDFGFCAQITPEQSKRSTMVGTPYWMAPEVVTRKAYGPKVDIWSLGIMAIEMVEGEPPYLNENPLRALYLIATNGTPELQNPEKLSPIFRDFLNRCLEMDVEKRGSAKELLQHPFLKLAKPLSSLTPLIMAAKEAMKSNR

| SMILES | inhibition [%] |
| --- | --- |
| COc1ccc(C2=C(N3CCc4ccccc43)C(=O)NC2=O)cc1 | 1.61 |
| NS(=O)(=O)c1ccc(Nc2cc(-c3ccc(O)c(F)c3)n[nH]2)cc1 | -1.12 |
| COc1cc2ncn(-c3cc(OCCc4ccccc4)c(C(N)=O)s3)c2cc1OC | 0.32 |
| CN1CCN(CCCNc2nc3ccc(Oc4ccc(NC(=O)Nc5cc(C(F)(F)F)ccc5F)cc4)cc3[nH]2)CC1 | 1.22 |
| CCc1ccc(Oc2nccc(-c3c(-c4ccc(F)cc4)ncn3C3CCNCC3)n2)cc1 | 1.26 |
| CCS(=O)(=O)c1ccc(OC)c(Nc2ncc(-c3ccccc3Cl)o2)c1 | 1.78 |
| c1ccc(-c2n[nH]cc2-c2ccnc(-c3ccc(OCCN4CCOCC4)cc3)c2)nc1 | 1.69 |
| COc1cc(Nc2ncc3c(C)nc(-c4cccc(Oc5ccccc5)c4)n3n2)cc(OC)c1OC | 1.49 |
| CNC(=O)c1cncc(/C=C/c2c(C)cccc2C)c1 | 1.52 |
| COc1cc(Nc2ncc3c(C)nc(-c4cccc(C(F)(F)F)c4)n3n2)cc(OC)c1OC | 1.46 |
| CCN(CC)Cc1ccc(Nc2nccc(-c3cnn4ncccc34)n2)cc1 | 1.19 |

What follows are compounds tested against Serine/threonine-protein kinase PAK 2 (Homo sapiens) (UniProt Q13177). Settings: at 1 µM.

| SMILES | inhibition [%] |
| --- | --- |
| COc1cccc(/C=N/Nc2ncnc3c2cnn3-c2cccc(OC)c2)c1 | 1.26 |
| COc1ccc2ncn(-c3cc(O[C@H](C)c4ccccc4Cl)c(C(N)=O)s3)c2c1 | 1.19 |
| O=C(Nc1n[nH]c2cc(-c3cc(F)ccc3F)ccc12)C1CC1 | 2.22 |
| COc1ccc(-c2ccc3c(NC(=O)C4CC4)n[nH]c3n2)cc1 | -0.84 |
| Clc1ccc(CNc2nccc(-c3cnn4ncccc34)n2)cc1 | 0.67 |
| CN(C)CCOc1ccc(-c2cc(-c3ccc4c(c3)CCC4=NO)c(-c3ccncc3)o2)cc1 | -2.82 |
| COc1cc(N2CCN(C(C)C)CC2)ccc1Nc1nc(Nc2ccc(F)cc2C(=O)NC[C@@H](O)CO)c2cc[nH]c2n1 | 1.54 |
| Cc1ccc(C(=O)NC(C)C)cc1-c1ccc(C(=O)NCC2CC2)cc1 | -3.39 |
| O=C(Nc1ccc(Oc2ccc3[nH]c(NC(=O)c4ccccc4)nc3c2)cc1)Nc1cc(C(F)(F)F)ccc1F | 2.3 |
| Cc1ccc(C(=O)NC2CCC2)cc1-c1ccc(C(=O)NCC2CC2)cc1 | 2.3 |
| O=C1Nc2ccc(I)cc2C1=Cc1cc(Br)c(O)c(Br)c1 | 1.49 |
| COc1cc(C)c(N(C)C(=O)CN(C)C)cc1Nc1nc(Nc2cccc(F)c2C(N)=O)c2cc[nH]c2n1 | 0.77 |
| NS(=O)(=O)c1ccc(N/N=C2\C(=O)Nc3ccc(-c4cnco4)cc32)cc1 | 0.86 |
| CS(=O)(=O)CCNCc1ccc(-c2ccc3ncnc(Nc4ccc(OCc5ccccc5)c(Br)c4)c3c2)o1 | 1.63 |
| COc1cccc(-n2cnc3c(N/N=C/c4ccncc4)ncnc32)c1 | -0.99 |
| Cc1ccc(NC(=O)c2ccoc2)cc1-c1ccc(C(=O)NCC2CC2)cc1 | -1.68 |

| SMILES | inhibition [%] |
| --- | --- |
| COc1ccc2cc(-c3c(-c4ccncc4)nc(-c4ccc([S+](C)[O-])cc4C)n3C)ccc2c1 (configuration not stated) | -1.27 |
| CCS(=O)(=O)c1ccc(OC)c(Nc2ncc(-c3cccc(-c4ccccc4F)c3)o2)c1 | -0.6 |
| Fc1ccc(-c2ncn(C3CCNCC3)c2-c2ccnc(Oc3ccc(F)c(F)c3)n2)cc1 | 1.83 |
| COc1ccc2cc(-c3c(-c4ccncc4)nc(-c4ccc(S(C)(=O)=O)cc4C)n3C)ccc2c1 | 2.16 |
| O=C1NC(=O)C(c2cccc(Cl)c2)=C1Nc1ccc(Cl)c(C(=O)O)c1 | 0.87 |
| CN(C)c1ccc2c(c1)/C(=C/Nc1ccc(S(N)(=O)=O)cc1)C(=O)N2 | 0.6 |
| CN(c1ccc(NC(=O)Nc2c(Cl)cccc2Cl)cc1)c1ccnc(Nc2cccc(CS(C)(=O)=O)c2)n1 | 1.61 |
| COc1ccc(C2=C(N3CCc4ccccc43)C(=O)NC2=O)cc1 | 1.57 |
| NS(=O)(=O)c1ccc(Nc2cc(-c3ccc(O)c(F)c3)n[nH]2)cc1 | -1.29 |
| COc1cc2ncn(-c3cc(OCCc4ccccc4)c(C(N)=O)s3)c2cc1OC | -0.01 |
| CN1CCN(CCCNc2nc3ccc(Oc4ccc(NC(=O)Nc5cc(C(F)(F)F)ccc5F)cc4)cc3[nH]2)CC1 | 1.06 |
| CCc1ccc(Oc2nccc(-c3c(-c4ccc(F)cc4)ncn3C3CCNCC3)n2)cc1 | 2.44 |
| CCS(=O)(=O)c1ccc(OC)c(Nc2ncc(-c3ccccc3Cl)o2)c1 | 0.49 |
| c1ccc(-c2n[nH]cc2-c2ccnc(-c3ccc(OCCN4CCOCC4)cc3)c2)nc1 | 0.57 |
| COc1cc(Nc2ncc3c(C)nc(-c4cccc(Oc5ccccc5)c4)n3n2)cc(OC)c1OC | 1.12 |
